In PubChem BioAssay (NCI):
This is part of a sample that, as a whole, favours compounds with a hit. Of some 79,000 tested, about 15% had one in any assay. Calls of active or inactive are those of the source. Rule as the data show it: active = growth inhibition above about 70%; inactive = the rest.

Test: NCI Yeast Anticancer Drug Screen. Data for the mlh1 strain (AID 171);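 also: 0% = growth of vehicle-treated control cultures of the same strain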
Conditions: S. cerevisiae mlh1 strain growth inhibition; at 3.7 µM; active compounds read high
Method in brief: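 Read-out: growth inhibition versus vehicle controls. Strain: engineered yeast with a defined DNA repair or cell cycle defect, compound-treated.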

| SMILES | growth inhibition |
| --- | --- |
| C=C[C@H]1CN2CC[C@H]1C[C@@H]2[C@@H](O)c1ccnc2ccccc12 | 1% (inactive) |
| O=c1c2ccccc2[se]n1-c1cccnc1 | 51% (inactive) |
| CC12CCC(C1)C(C)(C)C2OC(=O)c1ccccc1N (stereo not given) | -1% (inactive) |
| OC1(c2ccccc2)CC2CCC(C1)N2CCCC(O)(c1ccccc1)c1ccccc1 (stereo not given) | 1% (inactive) |
| COC(=O)C(F)C(Br)C(=O)OC (stereo not given) | 96% (active) |
| CNCC(O)c1ccc(O)c(O)c1.[Pt].c1ccc([PH+](c2ccccc2)c2ccccc2)cc1.c1ccc([PH+](c2ccccc2)c2ccccc2)cc1 | -1% (inactive) |
| Nc1nc(N)c(-c2ccc(Cl)c(Cl)c2)c(CP(Cl)(Cl)(Cl)Br)n1 | -2% (inactive) |
| CC1CC(C)CC(C)C(O)/C(C#N)=C/C=C/CC(C2CCCC2C(=O)O)OC(=O)CC(O)C(C)C1 (stereo not given) | 98% (active) |

Same assay, conditions: S. cerevisiae mlh1 strain growth inhibition; at 11.0 µM; active compounds read high

| SMILES | growth inhibition |
| --- | --- |
| C=C[C@H]1CN2CC[C@H]1C[C@@H]2[C@@H](O)c1ccnc2ccccc12 | -6% (inactive) |
| O=c1c2ccccc2[se]n1-c1cccnc1 | 98% (active) |
| CC12CCC(C1)C(C)(C)C2OC(=O)c1ccccc1N (stereo not given) | -5% (inactive) |
| OC1(c2ccccc2)CC2CCC(C1)N2CCCC(O)(c1ccccc1)c1ccccc1 (stereo not given) | 3% (inactive) |
| COC(=O)C(F)C(Br)C(=O)OC (stereo not given) | 98% (active) |
| CNCC(O)c1ccc(O)c(O)c1.[Pt].c1ccc([PH+](c2ccccc2)c2ccccc2)cc1.c1ccc([PH+](c2ccccc2)c2ccccc2)cc1 | 8% (inactive) |
| Nc1nc(N)c(-c2ccc(Cl)c(Cl)c2)c(CP(Cl)(Cl)(Cl)Br)n1 | 7% (inactive) |
| CC1CC(C)CC(C)C(O)/C(C#N)=C/C=C/CC(C2CCCC2C(=O)O)OC(=O)CC(O)C(C)C1 (stereo not given) | 98% (active) |

Same assay, conditions: S. cerevisiae mlh1 strain growth inhibition; at 33.0 µM; active compounds read high

| SMILES | growth inhibition |
| --- | --- |
| C=C[C@H]1CN2CC[C@H]1C[C@@H]2[C@@H](O)c1ccnc2ccccc12 | -7% (inactive) |
| O=c1c2ccccc2[se]n1-c1cccnc1 | 99% (active) |
| CC12CCC(C1)C(C)(C)C2OC(=O)c1ccccc1N (stereo not given) | 11% (inactive) |
| OC1(c2ccccc2)CC2CCC(C1)N2CCCC(O)(c1ccccc1)c1ccccc1 (stereo not given) | 23% (inactive) |
| COC(=O)C(F)C(Br)C(=O)OC (stereo not given) | 99% (active) |
| CNCC(O)c1ccc(O)c(O)c1.[Pt].c1ccc([PH+](c2ccccc2)c2ccccc2)cc1.c1ccc([PH+](c2ccccc2)c2ccccc2)cc1 | 91% (active) |
| Nc1nc(N)c(-c2ccc(Cl)c(Cl)c2)c(CP(Cl)(Cl)(Cl)Br)n1 | 48% (inactive) |
| CC1CC(C)CC(C)C(O)/C(C#N)=C/C=C/CC(C2CCCC2C(=O)O)OC(=O)CC(O)C(C)C1 (stereo not given) | 98% (active) |

Same assay, conditions: S. cerevisiae mlh1 strain growth inhibition; at 100.0 µM; active compounds read high

| SMILES | growth inhibition |
| --- | --- |
| C=C[C@H]1CN2CC[C@H]1C[C@@H]2[C@@H](O)c1ccnc2ccccc12 | 9% (inactive) |
| O=c1c2ccccc2[se]n1-c1cccnc1 | 93% (active) |
| CC12CCC(C1)C(C)(C)C2OC(=O)c1ccccc1N (stereo not given) | 38% (inactive) |
| OC1(c2ccccc2)CC2CCC(C1)N2CCCC(O)(c1ccccc1)c1ccccc1 (stereo not given) | 80% (active) |
| COC(=O)C(F)C(Br)C(=O)OC (stereo not given) | 99% (active) |
| CNCC(O)c1ccc(O)c(O)c1.[Pt].c1ccc([PH+](c2ccccc2)c2ccccc2)cc1.c1ccc([PH+](c2ccccc2)c2ccccc2)cc1 | 97% (active) |
| Nc1nc(N)c(-c2ccc(Cl)c(Cl)c2)c(CP(Cl)(Cl)(Cl)Br)n1 | 88% (active) |
| CC1CC(C)CC(C)C(O)/C(C#N)=C/C=C/CC(C2CCCC2C(=O)O)OC(=O)CC(O)C(C)C1 (stereo not given) | 98% (active) |

Test: NCI Yeast Anticancer Drug Screen. Data for the sgs1 strain (AID 173);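 also: 0% = growth of vehicle-only control cultures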
Conditions: S. cerevisiae sgs1 mutant, at 1.2 µM, active compounds read high
Method in brief: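 Read-out: yeast growth inhibition relative to vehicle controls, following compound exposure of a strain with a defined DNA repair/cell cycle alteration.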

| SMILES | growth inhibition |
| --- | --- |
| C=C[C@H]1CN2CC[C@H]1C[C@@H]2[C@@H](O)c1ccnc2ccccc12 | -3% (inactive) |
| O=c1c2ccccc2[se]n1-c1cccnc1 | 23% (inactive) |
| CC12CCC(C1)C(C)(C)C2OC(=O)c1ccccc1N (stereo not given) | -11% (inactive) |
| OC1(c2ccccc2)CC2CCC(C1)N2CCCC(O)(c1ccccc1)c1ccccc1 (stereo not given) | 1% (inactive) |
| COC(=O)C(F)C(Br)C(=O)OC (stereo not given) | 48% (inactive) |
| CCCCCCCCCC[Se]C#N | -1% (inactive) |
| CNCC(O)c1ccc(O)c(O)c1.[Pt].c1ccc([PH+](c2ccccc2)c2ccccc2)cc1.c1ccc([PH+](c2ccccc2)c2ccccc2)cc1 | 2% (inactive) |
| Nc1nc(N)c(-c2ccc(Cl)c(Cl)c2)c(CP(Cl)(Cl)(Cl)Br)n1 | -1% (inactive) |
| CC1CC(C)CC(C)C(O)/C(C#N)=C/C=C/CC(C2CCCC2C(=O)O)OC(=O)CC(O)C(C)C1 (stereo not given) | 95% (active) |

Same assay, conditions: S. cerevisiae sgs1 mutant, at 3.7 µM, active compounds read high

| SMILES | growth inhibition |
| --- | --- |
| C=C[C@H]1CN2CC[C@H]1C[C@@H]2[C@@H](O)c1ccnc2ccccc12 | -5% (inactive) |
| O=c1c2ccccc2[se]n1-c1cccnc1 | 19% (inactive) |
| CC12CCC(C1)C(C)(C)C2OC(=O)c1ccccc1N (stereo not given) | 0% (inactive) |
| OC1(c2ccccc2)CC2CCC(C1)N2CCCC(O)(c1ccccc1)c1ccccc1 (stereo not given) | 3% (inactive) |
| COC(=O)C(F)C(Br)C(=O)OC (stereo not given) | 95% (active) |
| CCCCCCCCCC[Se]C#N | 1% (inactive) |
| CNCC(O)c1ccc(O)c(O)c1.[Pt].c1ccc([PH+](c2ccccc2)c2ccccc2)cc1.c1ccc([PH+](c2ccccc2)c2ccccc2)cc1 | 4% (inactive) |
| Nc1nc(N)c(-c2ccc(Cl)c(Cl)c2)c(CP(Cl)(Cl)(Cl)Br)n1 | 6% (inactive) |
| CC1CC(C)CC(C)C(O)/C(C#N)=C/C=C/CC(C2CCCC2C(=O)O)OC(=O)CC(O)C(C)C1 (stereo not given) | 97% (active) |
